This is a sample that favours compounds with a hit; in the whole collection about 19% have one here.
HT1080-NT tox = kills 2HG-producing HT-1080-NT fibrosarcoma cells; Potency, µM (highest dose often 46.1 µM), usual class: cytotoxic; HT-1080-NT fibrosarcoma viability, CellTiter-Glo ATP luminescence, 48 h; 360,000 tested, 1.6% active;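 also: NT is the 2HG producing partner of a matched IDH1 knockdown line; nearly all actives have a fitted effect of over 55% in size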
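Toxicity toward the 2HG-producing NT line was scored as %Activity, normalised to DMSO and no-cell wells, from CellTiter-Glo luminescence after 48 hours' treatment.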
TDP1 cell CPT = growth inhibition of DT40 Tdp1-/-;hTDP1 cells with camptothecin (screen for TDP1 inhibitors) | chicken DT40 Tdp1-/-;hTDP1 cells + 20 nM CPT, ATP luminescence, 48 h | Potency, µM (doses to about 46.2 µM), most hits filed as inhibitors | 420,000 tested, 12% active | AID 686979; also: nearly all actives have a fitted effect of over 55% in size
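Chicken DT40 Tdp1-/- cells complemented with human TDP1, 400 cells/well, exposed to compounds plus 20 nM camptothecin for at least 48 h at 37 C; viability read as ATP content by CellTiter-Glo luminescence.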
DT40 TDP1 no CPT = qHTS for Inhibitors of human tyrosyl-DNA phosphodiesterase 1 (TDP1): qHTS in cells in absence of CPT. DT40 Tdp1-/- hTDP1 cells, no CPT, ATP luminescence, 48 h. Potency, µM (top dose mostly 46.2 µM), usual class: inhibitors. 420,000 tested, 15% active. AID 686978, 2013; also: nearly all actives have a fitted effect of over 55% in size
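DT40 Tdp1-/-;hTDP1 cells, no CPT (DMSO vehicle only), 400 cells/well; compounds pin-transferred; ≥48 hr, 37 °C; CellTiter-Glo 30 min RT dark, luminescence read.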
HT1080 IDH1KD tx = toxicity to HT-1080 IDH1 knockdown cells (counter line); HT-1080 IDH1 knockdown viability, ATP luminescence, 48 h; Potency, µM (titrated, usually from 46.1 µM), hits mostly cytotoxic; 360,000 tested, 2% active
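Assay cells: HT-1080 with IDH1 knockdown, 750 per well, RPMI/5% FBS. Exposure: 48 h at 37 °C following 2 h pre-incubation. Read: CellTiter-Glo luminescence; fitted concentration-response, curve class assigned.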
ELG1 repair inh = ELG1-dependent DNA repair inhibition; Potency, µM (top dose mostly 46.1 µM), most hits filed as inhibitors; HEK293T ELG1-luciferase reporter, luminescence, 16 h; DNA damage induced by 5-fluorouridine; 330,000 tested, 2.3% active; also: nearly all actives have a fitted effect of over 55% in size
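In this reporter screen, reduction of luminescence relative to DMSO vehicle indicated activity. Compounds and 5-fluorouridine were added together to 2,000 cells per well, incubated for 16 hr at 37 °C, then developed with ONE-Glo.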
IL-1B inflam inh = inflammasome signaling inhibition, IL-1 beta readout; THP-1 LPS/ATP IL-1B secretion, AlphaLISA, 16 h; hits give low values; activity change, % at 57.5 µM; 360,000 tested, 4.7% active; in the data active = activity change below about -50%; inconclusive = mostly about -30% to -49%
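THP-1 cells pretreated 1 hr with compounds (up to 57.5 uM final), then stimulated with LPS (250 ng/mL final) plus ATP (1.25 mM final); secreted IL-1B measured by AlphaLISA after 16 hr, decreased signal indicating inhibition.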
A number is an active result; - = inactive; ? = inconclusive; . = no result shown; ! = not confirmed by another sample; [ ] = dose if it differs, or a comment. Unless noted, calls follow the shape of the dose curve; as a rule, active = well fitted curve in the direction sought with a large enough effect; inconclusive = small, poorly fitted or top-dose-only effect, or another doubt; inactive = no such curve, though single readings can be large; an effect the other way counts as inactive or inconclusive.

SMILES	HT1080-NT tox	TDP1 cell CPT	DT40 TDP1 no CPT	HT1080 IDH1KD tx	ELG1 repair inh	IL-1B inflam inh
COc1ccccc1NC(=O)CN1CCN(C2c3ccccc3-c3ccccc32)CC1	?	18.4µM	20.6µM	?	3.66µM	-
COc1ccc(CNC(=O)Nc2nc(C(N)c3ccccc3)cs2)cc1 (stereo unspecified)	?	?	20.6µM	?	.	-
Cc1ccc(Cl)cc1N1CCN(CCCNc2ncnc3onc(-c4ccc(F)cc4)c23)CC1	.	15µM	18µM	.	.	.
Cc1cccc(-n2c(-c3ccco3)nc3c(cnn3-c3ccc(F)cc3)c2=O)c1	.	16µM	16µM	.	.	.
O=C(c1ccco1)n1nc(-c2cccnc2)nc1NCc1ccco1	-	?	23.1µM	-	-	-
COCCn1c(N)c(S(=O)(=O)c2cccs2)c2nc3ccccc3nc21	-	-	-	-[9.24 µM]	-	-
COc1cc(NC(=O)Cn2c(-c3ccccc3)cc(C(C)=O)c2C)cc(OC)c1	.	20.6µM	16.4µM	.	.	.
COC(CC(=O)NNC(=S)Nc1ccc(Cl)cc1)OC	-	18µM	18µM	-	-	-
Cn1c(=O)cc(SCC(=O)NCc2ccc(F)cc2)c2ccccc21	-	?	12µM	?	-	-
CCOC(=O)C1CCCN(C(=O)c2ccc(C)c(NC(=O)c3nsc4ccccc34)c2)C1 (stereo unspecified)	.	?	18µM	.	.	.
Cc1ccc2c(C)c(C(=O)NCC(c3ccc(Cl)cc3)N3CCOCC3)oc2c1 (stereo unspecified)	.	14.6µM	11.6µM	.	.	.
Cc1cccc(NC(=O)CNC(=O)COc2ccc(-c3ccc(C#N)cc3)cc2)c1C	-	-	13µM	-	-	-
CCOC(=O)N1CCC(NC(=O)c2ccc3c(c2)N=C(C)c2c(C)ccc(C)c2S3)CC1	2.1µM	2.1µM	1.2µM	2.3µM	?	-
CC(=O)Nc1ccc(C2Nc3c(C)cc(C)cc3-c3cc(C)nn32)cc1 (stereo unspecified)	.	18.4µM	?	.	.	.
CC1(C(=O)Nc2ccc3c(c2)OCO3)CCN1C(=O)Cc1ccc(-c2ccccc2)cc1 (stereo unspecified)	?	7.3µM	4.6µM	?	.	-
COc1ccc(Br)cc1C(=O)Nc1cccc(-c2nnc(-c3ccco3)o2)c1	-	23µM	?	-	.	?
CCn1c(-c2ccc(N)cc2)nc2ccccc21	-	-	-	-	?	-
CCn1c(SCC(=O)NCc2ccco2)nnc1-c1cccc(N(C)C)c1	.	-	?	.	.	.
CC(C)C1COS(=O)(=O)NC1CC(=O)SC(C)(C)C (stereo unspecified)	-	?	?	-	-	-
Cc1cc(C(F)F)n2nc(C(=O)Nc3sc4c(c3C(N)=O)CCC4)nc2n1	-	?	?	-	?	?
COc1ccc(NC(=O)C(c2cccc3ccccc23)n2c(=O)c(-c3ccco3)nc3ccccc32)cc1 (stereo unspecified)	-	?	-	-	.	-
COc1ccc(NC(=O)C(=O)NCCC2CCCCN2S(=O)(=O)c2cccs2)cc1 (stereo unspecified)	?	3.66µM	4.61µM	5.8µM	-	-
O=C(NCc1ccc(Br)cc1)OC1CC2CC1[C@H]1CCCCN1C2=O (stereo partly specified)	-	-	-	-	.	-
CCOC(=O)C1CCCN(CC(=O)N2CCCc3c2c(=O)oc2ccc(OCc4ccccc4)cc32)C1 (stereo unspecified)	.	-	?	.	.	.
CC1(C(=O)Nc2ccc(Cl)c(Cl)c2)CCN1C(=O)Cc1cccc2ccccc12 (stereo unspecified)	-	?	?	?	.	-
SMILES	HT1080-NT tox	TDP1 cell CPT	DT40 TDP1 no CPT	HT1080 IDH1KD tx	ELG1 repair inh	IL-1B inflam inh
O=C(c1cc2ccc3cccnc3c2[nH]1)N1CCN(c2ccccc2)CC1	.	-	-	.	.	.
Cc1[nH]c2ccccc2c1C(=O)C(=O)NC1CC(=O)N(c2ccc(F)cc2)C1 (stereo unspecified)	-	-	-	-	-	-
Cc1ccc(NC(=O)CN(C)C(=O)COc2cccc3cccnc23)cc1	-	3.7µM	2.9µM	-	-	-
O=C(NCc1ccccn1)C1CN(S(=O)(=O)c2ccccc2)CCN1S(=O)(=O)c1ccccc1 (stereo unspecified)	-	-	-	-	-	-
COc1ccc(N2CCN(C(=O)C(C)n3c(=O)cc(C(F)(F)F)c4c(C)nn(C)c43)CC2)cc1 (stereo unspecified)	.	12µM	12µM	.	.	.
Cc1sc(NC(=O)c2ccco2)c(C(c2ccncc2)N2CCOCC2)c1C (stereo unspecified)	-	-	?	-	-	-
O=S(=O)(Nc1ccc2c(c1)OCCO2)c1ccc(F)cc1	-	?	-	-	-	-
Cc1nc2ccc(S(=O)(=O)NCC(=O)N(C)Cc3ccccc3)cc2s1	-	-	-	-	?	-
Cc1ccc(Cn2c(C3CCCN3c3nc(-c4cc(Cl)c(N)c(Cl)c4)cs3)nc3cc(C(=O)NCCCO)ccc32)cc1 (stereo unspecified)	-	?	-	-	.	-
O=C(O)C1CCC(N2C(=O)c3c(Cl)c(Cl)c(Cl)c(Cl)c3C2=O)CC1 (stereo unspecified)	.	.	.	.	-	.
CC(C)(C)n1nnnc1C(c1cc2cc3c(cc2[nH]c1=O)OCCO3)N1CCSCC1 (stereo unspecified)	-	-	-	-	-	-51
Cc1cccc(OCC(=O)Nc2ccc3c(c2)nc(CCN2CCCCC2)n3C)c1	-	-	-	-	-	-50
O=C(NCCN1CCNC1=O)c1ccc2sc([C@H]3C[C@H](O)[C@@H](CO)O3)nc2c1	-	-	-	-	.	-86.2
CCOCCc1nnc(NC(=O)C(=O)c2cc(C)n(-c3cccc(C)c3)c2C)s1	.	-	?	.	.	.
O=C1/C(=C/c2ccncc2)SC(=S)N1N1CCOCC1	-	13µM	?	-	-	-
CN(C)CCCN=Cc1c(O)n(Cc2ccc3c(c2)OCO3)c(=O)c2ccccc12	.	.	.	.	-	.
COc1cccc(N2CCN(c3ccc4nnc(CCC(=O)Nc5ccc(C)cn5)n4n3)CC2)c1	-	?	?	-	-	-
CC(C)COc1ccc(/C(=N/O)c2ccccc2)cc1	?	-	?	-[9.24 µM]	?	-79
Nc1cc[n+](CC(=O)c2ccccc2)cc1	-	?	?	-	-	-
COC(=O)C[C@@H]1C=C[C@@H](NC(=O)NC2CCCC2)[C@@H](CO)O1	-	-	-	-	.	-
Cc1[nH]c2ccccc2c(=O)c1CN1CCCCC1	-	-	-	-	-	-
COc1cccc(NC(=O)CC(C)S(=O)(=O)c2ccc3c(c2)NC(=O)CO3)c1 (stereo unspecified)	.	-	?	.	.	.

Assay outcomes as filed in PubChem.
